Measurements as given in PubChem BioAssay (NCATS).
Values without a mark were called inactive. Inconclusive results are not listed. Calls of active or inactive are those of the source. Unless noted, the call rests on the fitted dose curve; in most records, active means well fitted curve in either direction with a large enough effect (not every such curve was filed as active); inconclusive means small, poorly fitted or top-dose-only effect, or another doubt; inactive means flat fitted curve, though single readings scatter.

How the values were obtained:
[1] = biological target: Lysosomal acid glucosylceramidase (Homo sapiens) (UniProt P04062); experiment: Glucocerebrosidase-p2 (AID 348; in the data active means potency below about 10 µM; further: potency means the concentration at half of the fitted maximal effect); details: purified GBA, blue fluorogenic substrate, 40 min
Sequence of Lysosomal acid glucosylceramidase (Homo sapiens) (P04062 whole entry, looked up): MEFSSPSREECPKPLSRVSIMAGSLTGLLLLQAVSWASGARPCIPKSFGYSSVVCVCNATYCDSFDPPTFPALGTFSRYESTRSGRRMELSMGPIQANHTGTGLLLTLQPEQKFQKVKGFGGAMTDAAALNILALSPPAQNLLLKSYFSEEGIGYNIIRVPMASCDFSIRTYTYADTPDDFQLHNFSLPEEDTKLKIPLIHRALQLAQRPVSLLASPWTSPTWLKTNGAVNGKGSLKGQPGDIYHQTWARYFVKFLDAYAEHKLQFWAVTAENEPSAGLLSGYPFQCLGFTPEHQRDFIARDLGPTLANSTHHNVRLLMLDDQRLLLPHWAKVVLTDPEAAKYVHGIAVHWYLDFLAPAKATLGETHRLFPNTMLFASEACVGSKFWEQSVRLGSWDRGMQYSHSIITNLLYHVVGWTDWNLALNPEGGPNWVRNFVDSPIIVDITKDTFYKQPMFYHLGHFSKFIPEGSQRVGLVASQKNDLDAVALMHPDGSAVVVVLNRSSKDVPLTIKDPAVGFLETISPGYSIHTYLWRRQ
Summary of the method: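 Normal human glucocerebrosidase (0.2 nM) with blue fluorogenic substrate (80 uM final) in citrate/phosphate pH 5.9 with 10mM sodium taurocholate, 0.01% tween-20; 40 min RT, NaOH/glycine stop; fluorescence Ex 365/Em 440; AC50 from a titration from 0.6 nM upwards.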

[2] = AP1 Signaling Pathway (AID 357); details: ME-180 AP-1-bla reporter, EGF-induced, beta-lactamase ratio, 5 h; at 7.69 µM (top of the series) unless noted;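 further: ME-180 reporter cells stimulated with EGF at its EC50 level; on the % scale 0 is the no-effect control and ±100 the full control effect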
Summary of the method: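 Cells are seeded overnight, exposed to compound titrations and an EC50 level of EGF for 5 hours at 37 °C, then loaded with CCF4 dye for 2.5 hours. Beta-lactamase activity under the AP-1 element is read as a blue/green ratio.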

[3] = NFAT Signaling Pathway (AID 444); details: Jurkat NFAT-bla M1, carbachol, beta-lactamase ratio, 5 h; at 7.69 µM (top of the series) unless noted;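 further: carbachol stimulus at about its EC50 of 1 µM final; on the % scale 0 is the no-effect control and ±100 the full control effect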
Summary of the method: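 Jurkat cells with NFAT-driven β-lactamase reporter and co-expressed M1 receptor, stimulated with carbachol (final 1 uM, ~EC50), compound titration, 5 h at 37 °C. CCF4 loaded 1 h at RT; 460/530 nm ratio gave %activity and AC50.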

[4] = Stat Signaling Pathway (AID 446); details: ME-180 SIE beta-lactamase reporter, IL-6 stimulated, 5 h; at 7.69 µM (top of the series) unless noted;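 further: ME-180 cervical cancer cells given 40 pM IL-6 alongside compound; SIE-controlled beta-lactamase reporter measured as 460/530 nm FRET emission ratio; on the % scale 0 is the no-effect control and ±100 the full control effect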
Summary of the method: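 Emission at 460 and 530 nm (excitation 405 nm) reports SIE-controlled beta-lactamase in ME-180 cells. Cells received compound with 40 pM IL-6 for 5 hrs at 37 C; data scaled between 300 pM IL-6 and 125 nM JAK-inhibitor controls.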

[5] = biological target: Glucocorticoid receptor (Homo sapiens) (UniProt P04150); experiment: GR-GFP Redistribution (AID 450;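 active means compounds whose dose series gives a full or clear partial fitted curve of increased nuclear translocation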; further: potency means the concentration at half of the fitted maximal effect); details: U2OS GR-GFP nuclear translocation, laser cytometry, 2 h
Sequence of Glucocorticoid receptor (Homo sapiens) (P04150 whole entry, looked up, the tested form may be a part): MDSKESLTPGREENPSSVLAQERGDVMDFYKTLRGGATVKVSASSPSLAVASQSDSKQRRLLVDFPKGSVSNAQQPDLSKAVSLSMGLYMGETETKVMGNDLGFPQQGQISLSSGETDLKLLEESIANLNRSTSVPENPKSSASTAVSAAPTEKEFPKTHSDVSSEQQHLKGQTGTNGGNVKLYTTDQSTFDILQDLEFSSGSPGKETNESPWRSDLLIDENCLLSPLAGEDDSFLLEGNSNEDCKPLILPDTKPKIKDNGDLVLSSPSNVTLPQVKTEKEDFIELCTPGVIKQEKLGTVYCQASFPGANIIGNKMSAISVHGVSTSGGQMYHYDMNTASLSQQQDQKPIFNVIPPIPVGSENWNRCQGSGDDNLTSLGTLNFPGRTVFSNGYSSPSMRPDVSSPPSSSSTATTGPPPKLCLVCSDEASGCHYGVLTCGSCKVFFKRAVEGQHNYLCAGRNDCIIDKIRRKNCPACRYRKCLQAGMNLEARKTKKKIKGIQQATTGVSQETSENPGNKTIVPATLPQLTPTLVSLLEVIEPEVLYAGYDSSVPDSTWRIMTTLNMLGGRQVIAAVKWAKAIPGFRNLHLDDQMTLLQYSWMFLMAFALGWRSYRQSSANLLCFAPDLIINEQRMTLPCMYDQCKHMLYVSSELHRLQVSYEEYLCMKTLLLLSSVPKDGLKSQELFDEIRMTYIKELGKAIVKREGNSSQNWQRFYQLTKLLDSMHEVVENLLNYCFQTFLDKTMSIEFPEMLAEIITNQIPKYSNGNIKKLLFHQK

[6] = biological target: Glucocorticoid receptor (Homo sapiens) (UniProt P04150); experiment: GR-EFC Redistribution (AID 451; calls by dose curve; further: potency means the concentration at half of the fitted maximal effect); details: CHO-K1 GR-EFC translocation, beta-gal luminescence, 2 h
Summary of the method: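 CHO-K1 cells expressing nuclear EA and GR-ED fragments of b-gal; compounds titrated up to 46 uM final, 2 h at 37 C. GR nuclear translocation read as complemented b-gal luminescence after 1 h RT detection.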

[7] = biological target: Mitogen-activated protein kinase 10 (Mus musculus) (UniProt Q61831); experiment: JNK3 AlphaScreen Assay (AID 530); details: JNK3 lysate, c-Jun phosphorylation; series mostly up to 11.4 µM;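 further: kinase came from lysate of stimulated human HepG2 cells; signal reports phosphorylation of biotinylated GST-cJun 1-79 at Ser73 with 10 µM ATP; on the % scale 0 is the no-effect control and ±100 the full control effect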
Summary of the method: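 HepG2 lysate (IL-1b/TNFa pre-activated) + biotin-GST-cJun 1-79 + anti-pSer73 cJun; cpd titration, 15 min RT; ATP 10 uM start; Tris pH 7.6, MgCl2, DTT, vanadate; beads in EDTA buffer; AlphaScreen.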

[8] = biological target: 3',5'-cyclic-AMP phosphodiesterase 4B (Homo sapiens) (UniProt Q07343); experiment: qHTS Assay for Inhibitors of PDE-IV (AID 607; active means well fitted activation curve with a large enough effect in the main read-out, with a control signal flat, not every such curve was filed as active; further: % of control where 0% means no effect); details: HEK293 ACTOne CNG channel cells, membrane potential fluorescence; series mostly up to 22.9 µM
Sequence of 3',5'-cyclic-AMP phosphodiesterase 4B (Homo sapiens) (Q07343 whole entry, looked up): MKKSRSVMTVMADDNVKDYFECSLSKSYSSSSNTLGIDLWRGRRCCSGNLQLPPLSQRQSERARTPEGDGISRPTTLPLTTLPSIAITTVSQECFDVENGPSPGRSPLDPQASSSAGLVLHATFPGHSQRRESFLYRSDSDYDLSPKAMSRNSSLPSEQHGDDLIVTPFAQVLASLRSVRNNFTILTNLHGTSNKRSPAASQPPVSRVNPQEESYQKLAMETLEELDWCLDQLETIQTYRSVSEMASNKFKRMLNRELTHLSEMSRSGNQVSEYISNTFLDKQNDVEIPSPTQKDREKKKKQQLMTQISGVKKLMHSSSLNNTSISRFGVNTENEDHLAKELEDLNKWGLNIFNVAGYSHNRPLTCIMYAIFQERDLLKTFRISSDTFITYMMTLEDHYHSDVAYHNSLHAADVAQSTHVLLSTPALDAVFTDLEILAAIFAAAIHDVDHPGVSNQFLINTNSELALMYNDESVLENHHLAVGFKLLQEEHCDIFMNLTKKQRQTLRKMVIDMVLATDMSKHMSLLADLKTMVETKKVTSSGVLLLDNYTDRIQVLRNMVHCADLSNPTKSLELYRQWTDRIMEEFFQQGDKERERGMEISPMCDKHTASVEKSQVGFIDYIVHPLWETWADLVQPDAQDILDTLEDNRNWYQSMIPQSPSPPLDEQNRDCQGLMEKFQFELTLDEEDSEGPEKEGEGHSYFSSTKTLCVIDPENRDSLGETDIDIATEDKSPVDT
Summary of the method: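 The readout is membrane depolarisation from a cAMP-sensing CNG channel, detected with a potential dye at ex 535/em 590. Cells were HEK293-derived (endogenous PDE-IV) at 1000 cells/well, titrated up to 22.9 uM final.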

[9] = qHTS Assay for Identification of Small Molecule Agonists for Hypoxia Response Element Signaling Pathway (AID 914; active means well fitted activation curve with a large enough effect in the signal ratio, with a control signal flat, not every such curve was filed as active; the % refers to the signal ratio; further: % of control where 0% means no effect); details: ME-180 (cervical carcinoma) HRE-bla reporter, beta-lactamase ratio, CoCl2, 17 h; activation: stronger effect = higher value
Summary of the method: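 HRE-bla ME-180 assay for agonist-like enhancement of an EC50 CoCl2 stimulus: 17 h at 37 degrees Celsius, CCF4 for 2.5 h, ratiometric 460/530 nm signal converted to %Activity and fitted to AC50.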

[10] = biological target: Cytochrome P450 2C19 (Homo sapiens) (UniProt P33261); experiment: qHTS Assay for Inhibitors and Substrates of Cytochrome P450 2C19 (AID 899; active means well fitted inhibition curve with a large enough effect; further: nearly all actives have a fitted effect of over 60% in size; further: potency means the concentration at half of the fitted maximal effect); details: recombinant CYP2C19, luciferin-H EGE luminescence; series mostly up to 11.4 µM
Sequence of Cytochrome P450 2C19 (Homo sapiens) (P33261 whole entry, looked up): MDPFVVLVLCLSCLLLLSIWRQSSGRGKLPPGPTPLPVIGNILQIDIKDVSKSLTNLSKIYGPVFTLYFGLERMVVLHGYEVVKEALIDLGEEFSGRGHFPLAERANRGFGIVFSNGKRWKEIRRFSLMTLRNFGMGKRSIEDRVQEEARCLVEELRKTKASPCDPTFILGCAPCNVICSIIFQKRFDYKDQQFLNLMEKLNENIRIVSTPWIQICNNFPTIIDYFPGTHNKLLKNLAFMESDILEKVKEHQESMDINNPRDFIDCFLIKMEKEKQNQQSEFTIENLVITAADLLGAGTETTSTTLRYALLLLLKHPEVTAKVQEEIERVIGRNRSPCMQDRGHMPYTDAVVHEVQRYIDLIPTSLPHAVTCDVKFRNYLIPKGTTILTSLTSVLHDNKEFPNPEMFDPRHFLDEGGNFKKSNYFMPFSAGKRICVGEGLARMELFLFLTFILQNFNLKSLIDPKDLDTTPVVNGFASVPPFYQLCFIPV
Summary of the method: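 Signal comes from luciferase acting on luciferin released by CYP2C19-mediated hydroxylation of Luciferin-H EGE, 10uM (KM). Assay mix: 5nM enzyme, 50mM KPO4; 60 min at 37C with NADPH regeneration. Data normalized against 57uM ketoconazole.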

Compound | Potency [1] | activity change, negative = inhibition [2] | activity change, negative = inhibition [3] | activity, negative = inhibition [4] | Potency [5] | Potency [6] | Potency [7] | Potency [8] | activation [9] | Potency [10]
O=[N+]([O-])c1cccc(/C=N\NC2=CS(=O)(=O)C=C2)c1 | > 11.4 µM | 4.95% | 14.6% | 5.97% | > 46 µM | > 9.22 µM | inactive | inactive | 1.06% | –
CC(=O)[C@H](C(=N)C#N)C(=O)Nc1ccccc1 | > 11.4 µM | -0.768% | -3.12% | 13.1% | > 46 µM | > 9.22 µM | inactive | inactive | – | inactive
O=C(O)[C@@H]1CCCN1Cc1ccc2c(c1)OCO2 | > 11.4 µM | 2.76% | 10.2% | 0.869% | > 46 µM | > 9.22 µM | inactive | inactive | 7.45% | –
CC(C)CNc1nc2ncnc(N)c2[nH]1 | > 11.4 µM | 5.51% | 1.95% | -10.8% | > 46 µM | > 9.22 µM | inactive | inactive | 10.3% | –
Clc1ccccc1/C=C\c1ccnc2ccccc12 | > 11.4 µM | -23.6% | 2.98% | 1.25% | > 46 µM | > 9.22 µM | inactive | inactive | -24.5% | –
OC[C@H](CCc1c[nH]c2ccccc12)c1c[nH]c2ccccc12 | > 11.4 µM | -11.6% | 29.4% | -1.35% | > 46 µM | > 9.22 µM | inactive | inactive | -29.3% | –
c1ccc(-c2nnn(CCN3CCCCC3)n2)cc1 | > 11.4 µM | 10.5% | -5.15% | 1.18% | > 46 µM | > 9.22 µM | inactive | inactive | -4.81% | 1.26 µM (active)
CN(C)CCNc1ccccn1 | > 11.4 µM | -8.09% | 12.6% | 3.69% | > 46 µM | > 9.22 µM | inactive | inactive | – | inactive
CC(C)=C[C@H]1[C@@H](C(=O)Oc2ccccc2C(C)C)C1(C)C | > 11.4 µM | 9.15% | 3.56% | 6.13% | > 46 µM | > 9.22 µM | inactive | inactive | – | 1.26 µM (active)
O=c1cc(N=Nc2ccc(O)cc2)[nH]c(=O)[nH]1 | > 11.4 µM | -6.46% | -4.22% | 4.24% | > 46 µM | > 9.22 µM | inactive | inactive | -26.3% | –
N#C/C(=C\Nc1ccccn1)C(=O)c1ccco1 | > 11.4 µM | 2.96% | 2.59% | 3.37% | > 46 µM | > 9.22 µM | inactive | inactive | -12.2% | –
c1ccc2nc(CC[C@@H]3CCCCN3)ccc2c1 | > 11.4 µM | 7.07% | -3.97% | -5.39% | > 46 µM | > 9.22 µM | inactive | inactive | -14.2% | –
O=C(CON1C(=O)c2ccccc2C1=O)c1ccccc1 | > 11.4 µM | -3.99% | 4.1% | 1.01% | > 46 µM | > 9.22 µM | inactive | inactive | -13.1% | –
